Screening results: PubChem, several laboratories
PP1 counter = counter-screen for PP5 inhibitors: inhibitors of human PP1-alpha | P62136 | purified PP1alpha, OMFP fluorescence | inhibition, % at 6.7 µM | 320,000 compounds, 0.9% hits | AID 2235;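 active = inhibition above the mean inhibition of all tested compounds plus 3 SD, computed separately for each screening campaign, cut at about 15% in these data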
PP5 primary = inhibitors of human protein phosphatase 5 (PP5). purified PP5c, OMFP substrate fluorescence. inhibition, % at 6.7 µM. 320,000 compounds, 0.18% hits;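 active = inhibition above the campaign's mean inhibition across all tested compounds plus 3 SD, cut at about 9.5% in these data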;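 note: 0% = DMSO only and 100% = 100 µM cantharidin control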
FID counter = fluorescent intercalator displacement, NS3 helicase counter-screen. DNA fluorescent intercalator displacement, fluorescence. inhibition, % at 7.9 µM. 290,000 compounds, 0.17% hits; in the data active = inhibition above about 37%;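 note: 0% = vehicle and 100% = reference compound; higher means more ethidium bromide displaced from hairpin DNA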
TMEM16A act = activates or potentiates the mouse TMEM16A chloride channel; Q8BHY3; HEK293 TMEM16A/YFP-H148Q/I152L, iodide quench fluorescence; hits give low values; B-score at 10 µM; 340,000 compounds, 0.3% hits;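 active = fluorescence-ratio B-score plate-corrected deviation score at least 3 library SD below zero, with starting fluorescence score within 5 deviations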;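 note: channel opened by trigger with iodide after compound preincubation; score built on the fluorescence ratio of max minus min over baseline; more negative score means more quench and so TMEM16A activation or potentiation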
TMEM16A inh = blocks the mouse calcium-activated chloride channel TMEM16A; Q8BHY3; HEK293 TMEM16A/YFP iodide influx fluorescence, ionomycin; 310,000 compounds, 1.2% hits; AID 588511; normalized B-score (activity score, 25-100; higher = stronger inhibition) at 10 µM;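 active = ratio plate-corrected score three or more library SD toward inhibition, starting fluorescence score within five deviations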;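 note: score derived from kinetic fluorescence span divided by baseline fluorescence per well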
PREPL inh = inhibitors of human prolyl oligopeptidase-like enzyme PREPL; Q4J6C6; recombinant PREPL, fluorescence polarization activity-based probe; inhibition, % at 5.96 µM; 320,000 compounds, 0.68% hits;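 note: 0% = enzyme with DMSO and 100% = wells lacking enzyme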
PREPL inh cf = human PREPL inhibition, confirmation | shares compounds with PREPL inh | recombinant PREPL, fluorescence polarization activity probe | inhibition, % at 5.96 µM | 2,000 compounds, 67% hits | AID 2803;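 note: 0% = protein with DMSO and 100% = wells lacking protein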
TMEM16A reconf = re-confirmation of mouse TMEM16A chloride channel inhibitors; shares compounds with TMEM16A inh; HEK293 TMEM16A/YFP-H148Q, iodide quench fluorescence; ionomycin added to raise cell calcium; inhibition, % at 10 µM; 2,300 compounds, 39% hits; AID 652189;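 active = mean duplicate percent inhibition, scaled so buffer wells are 0 and the reference blocker 100, over three buffer SD above buffer mean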
TMEM16A Ca cntr = calcium mobilization counter-screen hit for TMEM16A inhibitor series; shares compounds with TMEM16A inh; TMEM16A/YFP HEK293, Fluo4 calcium mobilization; calcium response (% of ionomycin), % at 10 µM; 2,300 compounds, 2% hits;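 active = duplicate-averaged calcium signal over 20% of the ionomycin maximum, relative to buffer baseline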;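 note: each well's signal is peak minus trough fluorescence divided by its pre-addition baseline; 0% = buffer wells and 100% = ionomycin wells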
YFP-HEK293 quench = counter-screen for TMEM16A inhibitors: effect in parental YFP-HEK293 cells. YFP ratio F(max-min)/F0 at 10 µM. 2,300 tested, under 10 active. shares compounds with TMEM16A inh. iodide YFP quench, ionomycin;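 active = yellow fluorescent protein signal ratio exceeding the buffer control mean by over 5 SD of those controls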;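 note: ratio is mean of duplicate wells from kinetic YFP trace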
ClC-1 rat inh = blocks the rat ClC-1 voltage-dependent chloride channel; shares compounds with TMEM16A inh; AID 652236; 2,300 tested, under 10 active; ratio percent, % at 10 µM; CHO ClC-1-YFP, iodide influx fluorescence quench; iodide control reads 0, buffer control 100;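 active = duplicate-mean ratio percent above the mean of iodide-only control wells, which defines zero, plus 5 of their SD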;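 note: higher percent means stronger block of ClC-1 iodide influx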
Target sequence (P35524 whole entry, looked up): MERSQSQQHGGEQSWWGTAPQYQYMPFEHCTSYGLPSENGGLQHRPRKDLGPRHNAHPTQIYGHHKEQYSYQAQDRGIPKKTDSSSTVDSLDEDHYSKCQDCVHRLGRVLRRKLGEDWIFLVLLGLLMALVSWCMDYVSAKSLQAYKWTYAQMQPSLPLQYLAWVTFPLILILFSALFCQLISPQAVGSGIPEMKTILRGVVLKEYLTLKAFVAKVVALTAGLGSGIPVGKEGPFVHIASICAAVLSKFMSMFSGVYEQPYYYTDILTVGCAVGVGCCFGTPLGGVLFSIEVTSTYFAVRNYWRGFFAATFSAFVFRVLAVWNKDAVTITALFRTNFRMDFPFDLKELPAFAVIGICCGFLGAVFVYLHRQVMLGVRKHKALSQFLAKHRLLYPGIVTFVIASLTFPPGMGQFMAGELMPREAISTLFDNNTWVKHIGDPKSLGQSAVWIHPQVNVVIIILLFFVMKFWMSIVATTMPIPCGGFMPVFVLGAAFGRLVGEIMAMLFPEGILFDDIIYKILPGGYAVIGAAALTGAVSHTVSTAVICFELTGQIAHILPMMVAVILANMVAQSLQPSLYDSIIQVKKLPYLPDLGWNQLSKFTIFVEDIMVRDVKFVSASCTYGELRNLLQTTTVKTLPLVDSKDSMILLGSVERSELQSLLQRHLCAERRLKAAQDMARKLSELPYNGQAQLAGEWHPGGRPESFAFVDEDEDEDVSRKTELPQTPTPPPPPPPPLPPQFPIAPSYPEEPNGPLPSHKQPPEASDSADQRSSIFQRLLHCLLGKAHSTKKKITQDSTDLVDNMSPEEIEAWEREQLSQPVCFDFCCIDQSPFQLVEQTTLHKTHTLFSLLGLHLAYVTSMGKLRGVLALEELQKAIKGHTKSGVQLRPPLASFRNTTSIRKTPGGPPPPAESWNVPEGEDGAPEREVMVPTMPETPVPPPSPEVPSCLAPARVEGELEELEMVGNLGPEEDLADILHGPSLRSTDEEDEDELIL
Starred values were filed as active, the others as inactive; i = inactive; . = not tested or not shown. The list is not random: actives were taken first. Their share in the collection is about 2.7%. Cut-off read from the data, not from the text of the source, unless noted: active = inhibition above about 43%; inactive = the rest.

SMILES | PP1 counter | PP5 primary | FID counter | TMEM16A act | TMEM16A inh | PREPL inh | PREPL inh cf | others
CC(=O)CCC(=O)N1CCCC(CNC(=O)c2ccc(-c3ccccc3)cc2)C1 (stereo not drawn) | -3.4 | 0.7 | -19.5 | i | i | 43.1* | 35.4
CC(=O)Nc1ccc(NC(=O)CSc2ncc(C(=O)Nc3ccc(F)cc3)c(=O)n2C)cc1 | 3.0 | 0.6 | . | i | i | 2.4 | .
CC1CCCCN1Cc1c(O)ccc2c(=O)c(-c3nc4ccccc4s3)c(N)oc12 (stereo not drawn) | 1.6 | 1.0 | 11.6 | i | i | 51.4* | 50.7*
CC(Sc1nnnn1-c1ccc(O)cc1)C(=O)NC1CCCCC1C (stereo not drawn) | -2.7 | 4.8 | -13.8 | i | i | 8.3 | .
NC(=O)[C@H]1CC2(CC(c3cccc(NC(=O)COc4ccc(Cl)cc4)c3)=NO2)CN1C(=O)Cc1ccc([N+](=O)[O-])cc1 (stereo partly drawn) | 1.4 | 4.5 | . | i | i | 48.9* | 50.2*
CCOc1ccc(-c2c(=O)n(OCc3ccccn3)c3ccccc3[n+]2[O-])cc1 | -0.7 | 0.8 | -8.1 | i | 25* | 68.0* | 50.3* | TMEM16A reconf=i;TMEM16A Ca cntr=i;YFP-HEK293 quench=-1.07;ClC-1 rat inh=-3.5
Nc1cc(N)cc(-c2nc3ccccc3o2)c1 | 0.3 | -0.2 | . | i | i | 55.4* | 33.9
COc1ccc(NC(=O)N(O)C2(C#N)CCCCC2)cc1 | . | . | . | i | . | . | .
CC(C)(C)C(=O)NN=C1CCC(c2ccccc2)CC1 (stereo not drawn) | . | . | -7.4 | i | i | . | .
COCCn1c(-c2ccc(Br)cc2)csc1=Nc1cccnc1 | -0.6 | 0.6 | -26.9 | i | 25* | 47.6* | 50.3* | TMEM16A reconf=33.5%*;TMEM16A Ca cntr=i;YFP-HEK293 quench=-1.01;ClC-1 rat inh=-19.5
COc1ccc(NC(=S)N2CCN(c3ccc([N+](=O)[O-])cc3)CC2)cc1OC | -2.2 | 3.5 | 3.1 | i | i | 46.5* | 49.3*
Cc1cccc(C)c1N=Cc1c(C(F)(F)F)[nH][nH]c1=O | -3.2 | 2.1 | 0.9 | i | i | -2.0 | .
O=C(COc1ccc2c(c1)oc(=O)c1ccccc12)NCCN1CCOCC1 | 2.2 | -4.6 | 19.8 | i | i | 28.0 | .
CCOC(=O)C1CCN(Cc2cc(=O)oc3c(C)c(C)ccc23)CC1 | 0.6 | -0.6 | -29.0 | i | i | 43.5* | 34.6
CC1CN(S(=O)(=O)c2cccc(C(=O)OCC(=O)c3cccs3)c2)CC(C)O1 (stereo not drawn) | -1.7 | 0.6 | -6.0 | i | i | 8.4 | . | TMEM16A reconf=i;TMEM16A Ca cntr=i;YFP-HEK293 quench=-0.904;ClC-1 rat inh=-12.0
COc1ccc(C(=O)COC(=O)CCN=C2NS(=O)(=O)c3ccccc32)c(OC)c1 | -7.6 | -3.4 | . | i | i | -6.2 | .
NCCSc1c(-c2ccc(Cl)cc2)[nH]c2ccccc12 | 2.0 | -0.1 | 17.4 | i | i | 45.6* | 39.2
CCC1(c2ccc(F)cc2)NC(=O)N(CC(=O)N2CCN(S(=O)(=O)c3ccc(C)cc3C)CC2)C1=O (stereo not drawn) | . | . | . | i | . | . | .
Cc1nc(-c2ccc(O)c(O)c2)cs1 | -4.6 | 7.8 | -4.5 | i | i | 45.6* | 2.2
O=c1c2ccccc2sc2ccc(NCCCN3CCOCC3)cc12 | 0.4 | -1.2 | . | i | i | 44.8* | 35.3
CC(C)(C)[C@@H]1COC(=O)[C@H](Cc2ccc(F)cc2)CC/C=C\C[C@@H](CC(=O)N(CCO)Cc2ccccc2)C(=O)N1 | . | . | . | i | . | 47.3* | 50.7*
COc1ccccc1NC(=S)N(C(C)C)C(C)c1ccccn1 (stereo not drawn) | -1.1 | -0.8 | 1.4 | i | i | 3.2 | .
CCN1C[C@@H]2[C@@H]3C(=O)N(Cc4ccccc4)C(=O)[C@@H]3[C@](CC)(C1=O)N2C(=O)c1ccc(Cl)c(Cl)c1 | . | . | . | i | . | . | .
Cc1cc(C)c(S(=O)(=O)NCCc2ccncc2)c(C)c1 | 2.5 | 1.0 | -14.7 | i | i | 6.6 | .
O=C(CN1CCN(S(=O)(=O)c2cccc(Cl)c2)CC1)NCC1(N2CCOCC2)CCCCC1 | -5.1 | -0.1 | . | i | . | 35.3 | .
SMILES | PP1 counter | PP5 primary | FID counter | TMEM16A act | TMEM16A inh | PREPL inh | PREPL inh cf | others
Cc1cc(C)c2c(N)c(-c3nc4ccccc4[nH]3)sc2n1 | -1.4 | 0.7 | -1.4 | i | i | 77.8* | 2.2
CN(CC(=O)Nc1ccc(Cl)c(C(F)(F)F)c1)C(=O)Cc1n[nH]c(=O)c2ccccc12 | -1.4 | -0.4 | . | i | 100* | 56.8* | 14.6 | TMEM16A reconf=25.5%*;TMEM16A Ca cntr=i;YFP-HEK293 quench=-0.89;ClC-1 rat inh=3.0
CCN1/C(=C/c2ccc3ccccc3[n+]2CC)C=Cc2ccccc21 | 6.9 | 6.8 | 14.1 | i | i | 46.8* | 49.3*
CC(C)C[C@@H](C(=O)NC1CCN(Cc2ccccc2)CC1)N1C(=O)N2CCc3c([nH]c4ccccc34)[C@@]2(C)C1=O | -0.2 | 4.1 | 23.5 | i | i | 43.5* | 32.9
CN1CCCC1CCNc1ccc2sc3ccccc3c(=O)c2c1 (stereo not drawn) | -0.5 | -4.0 | . | i | i | 50.9* | 47.8* | TMEM16A reconf=i;TMEM16A Ca cntr=i;YFP-HEK293 quench=-0.732;ClC-1 rat inh=6.5
N#C/C(C(N)=O)=c1/ccc2c(c1)N1C3=C(CCCC3)CC3CCCCC31N=2 (stereo not drawn) | -2.9 | -0.3 | -17.3 | . | i | 12.4 | .
O=C(O)c1nc(NCCc2ccccc2)ncc1Cl | -1.6 | 1.0 | 5.2 | i | i | 1.8 | .
C=CCOc1ccc(C=NNc2ccc(S(=O)(=O)Nc3ccccc3C(=O)O)cc2[N+](=O)[O-])cc1OC | . | . | . | i | . | 61.7* | 36.5
COc1ccc(Cn2c(=O)[nH]c3cc(C(=O)N4CCN(c5ccccc5OC)CC4)ccc3c2=O)cc1 | 3.0 | 4.0 | -45.5 | i | i | 6.0 | .
COc1cc2c(C#N)c(N3CCN(c4ccccc4OC)CC3)nc(N)c2c(N)n1 | 3.2 | 3.3 | -1.6 | i | i | 48.9* | 45.5*
O=C1N[C@@H](Cc2c[nH]c3ccccc23)COC(=O)[C@@H](Cc2ccc(F)cc2)C/C=C\C[C@H]1CC(=O)N(CCO)Cc1ccccc1 | . | . | . | i | . | 61.5* | 53.0*
COc1ccc(C2CC(c3cccc(OC)c3)n3nc(N)nc3N2)cc1 (stereo not drawn) | -10.0 | 2.7 | -24.7 | i | i | 45.7* | 52.3*
Cc1ccc(Cc2ccccc2C(=O)O)cc1 | . | . | . | i | . | . | .
CC(=O)Nc1ccc(NC(=O)C2CCCN2C(=O)Nc2ccc(F)c([N+](=O)[O-])c2)cc1 (stereo not drawn) | -3.6 | 0.5 | -0.7 | i | i | -2.5 | .
